# Results published in PubChem BioAssay AID2557 (NMMLSC, 2010).
# The campaign covered roughly 330,000 compounds. About 650 (0.2%) were called active. Cut-off read from the data, not from the text of the source: active = inhibition above about 50%; inactive = the rest. Only a selection was taken, and actives are over-represented in it overall.
# Biological target: Integrin alpha-4 (Homo sapiens) (UniProt P13612)
# Assay: inhibition in human VLA-4 binding assay, primary screen, VLA-4 allosteric modulator project, MLPCN library, flow cytometry, VLA-4 expressing cells (AID 2557)
# Settings: ligand binding flow cytometry, active compounds read high, about 7 µM as worked out from the volumes in the protocol
# Integrin alpha-4 (Homo sapiens), sequence (P13612 whole entry, looked up): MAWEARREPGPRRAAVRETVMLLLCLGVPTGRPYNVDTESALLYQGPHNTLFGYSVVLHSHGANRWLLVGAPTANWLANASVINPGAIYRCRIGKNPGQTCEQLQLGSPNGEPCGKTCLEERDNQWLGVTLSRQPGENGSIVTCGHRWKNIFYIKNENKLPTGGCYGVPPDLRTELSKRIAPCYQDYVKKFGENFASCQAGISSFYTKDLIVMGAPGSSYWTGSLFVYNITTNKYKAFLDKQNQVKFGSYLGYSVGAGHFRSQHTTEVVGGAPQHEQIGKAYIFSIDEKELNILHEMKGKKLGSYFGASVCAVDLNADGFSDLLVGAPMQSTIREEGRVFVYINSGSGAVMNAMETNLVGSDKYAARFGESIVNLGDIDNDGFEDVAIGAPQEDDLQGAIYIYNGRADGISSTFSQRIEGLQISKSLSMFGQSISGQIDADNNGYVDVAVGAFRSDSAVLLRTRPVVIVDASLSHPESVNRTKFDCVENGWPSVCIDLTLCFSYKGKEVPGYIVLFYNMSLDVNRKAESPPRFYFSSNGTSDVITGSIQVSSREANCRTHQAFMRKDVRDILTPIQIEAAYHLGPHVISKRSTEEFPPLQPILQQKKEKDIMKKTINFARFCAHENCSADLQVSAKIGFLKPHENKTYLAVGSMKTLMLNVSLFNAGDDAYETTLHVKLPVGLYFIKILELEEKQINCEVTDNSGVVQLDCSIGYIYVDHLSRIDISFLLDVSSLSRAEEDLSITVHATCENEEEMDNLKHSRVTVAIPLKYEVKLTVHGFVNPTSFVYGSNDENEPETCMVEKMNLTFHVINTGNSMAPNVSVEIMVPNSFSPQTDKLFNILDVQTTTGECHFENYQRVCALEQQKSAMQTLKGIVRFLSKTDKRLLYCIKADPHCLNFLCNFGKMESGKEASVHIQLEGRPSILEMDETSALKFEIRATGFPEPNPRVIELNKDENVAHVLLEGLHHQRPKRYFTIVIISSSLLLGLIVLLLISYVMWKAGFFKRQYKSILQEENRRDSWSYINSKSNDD
row,SMILES,inhibition
1,CCOC(=O)c1ccc(N2C(=O)CC(N3CCN(C(=O)c4ccccc4)CC3)C2=O)cc1 (stereo not given),2.59% (inactive)
2,Cc1nn(CC(=O)Nc2ccc(N(C)C)cc2)c(C)c1[N+](=O)[O-],-13.4% (inactive)
3,Cc1ccc(OCC(=O)NNC(=S)NCc2ccccc2)cc1,-4.04% (inactive)
4,CC(C)(C)C1CCC(C(=O)Nc2cccnc2)CC1 (stereo not given),13.3% (inactive)
5,CC(C)Cn1cnc2c1c(=O)n(CC(O)c1ccccc1)c(=O)n2CC(C)C (stereo not given),-0.03% (inactive)
6,Cc1nc2ccccc2c(=O)n1NC(=O)c1ccc(Cl)c([N+](=O)[O-])c1,8.96% (inactive)
7,O=C(COc1ccc(S(=O)(=O)NCCc2ccccc2)cc1)N1CCCC1,3.9% (inactive)
8,Cc1ccccc1CN1CCNC(=O)C1CC(=O)NCCC1=CCCCC1 (stereo not given),-8.93% (inactive)
9,Cc1ccc2nc(SCc3cn4c(C)cc(C)nc4n3)[nH]c2c1,9.58% (inactive)
10,O=C(COC(=O)c1ccc2ncsc2c1)Nc1ccc(Cl)cc1,-15.8% (inactive)
11,Cc1cc(N2CCCC2=O)cc(C)c1S(N)(=O)=O,14.9% (inactive)
12,COc1cccc(NC(=O)Nc2nnc(N3CCCCC3C)s2)c1 (stereo not given),-3.47% (inactive)
13,COC(=O)N/N=C/c1ccc(-c2ccc(Cl)c(Cl)c2)o1,12.9% (inactive)
14,CC(=O)n1cc([C@H]2C=C(C(=O)N3CCOCC3)O[C@@H](OCc3ccc(CO)cc3)C2)c2ccccc21,-20.8% (inactive)
15,O=C(Cn1c(NCCO)nc2ccccc21)c1ccc(Cl)cc1Cl,62.2% (active)
16,Cc1cccc2nc(CSc3nc4[nH]ncc4c(=O)n3-c3cccc(Cl)c3)cc(=O)n12,0.93% (inactive)
17,Cc1[nH]c2ccccc2c1SCC(=O)Nc1nccs1,4.64% (inactive)
18,COCCN1C(=O)C(=O)/C(=C(/O)c2ccc(S(=O)(=O)N3CCCCC3)cc2)C1c1ccc(OC)c(OC)c1 (stereo not given),-2.1% (inactive)
19,Cc1sc2ncnc(Sc3nc4ccccc4s3)c2c1C,8.09% (inactive)
20,Cc1noc(COc2ccccc2OCc2onc(C)c2Cl)c1Cl,-0.81% (inactive)

row,SMILES,inhibition
1,COC(=O)N/N=C/c1c[n+]([O-])c2ccccc2[n+]1[O-],52.6% (active)
2,COCC1CCCN(Cc2nc(-c3ccc4c(c3)OCO4)no2)C1 (stereo not given),9.31% (inactive)
3,Cc1ccc(NC(=O)Nc2cccnc2)cc1,2.64% (inactive)
4,O=C(c1cc2ccccc2o1)N1CCN(S(=O)(=O)c2ccc(Cl)s2)CC1,2.54% (inactive)
5,O=C(COc1ccc(Cl)cc1)Nc1ccc2c(c1)OCO2,14.3% (inactive)
6,CC1(C)Cc2cccc(OCC(=O)N3CCN(c4ccc([N+](=O)[O-])cc4)CC3)c2O1,-21.6% (inactive)
7,CCc1c(O)nc(SCC(=O)Nc2ccccc2)n(C(C)CC)c1=O (stereo not given),9.62% (inactive)
8,COc1nc(OC)nc(N(C)CCO)n1,12.5% (inactive)
9,COc1cccc(N(C(=O)c2snc(C(N)=O)c2N)C(C(=O)NCC2CCCO2)c2c[nH]c3ccccc23)c1 (stereo not given),-8.82% (inactive)
10,Cc1ccccc1C(=O)Nc1cccc(-c2nnc(SCC(=O)O)n2C)c1,5.4% (inactive)
11,NNC(=O)COc1ccc(C2SCCS2)cc1,54.2% (active)
12,O=C(NCc1ccc2c(c1)OCO2)C12CC3CC(CC(C3)C1)C2,0.46% (inactive)
13,CN1CCN(C(=O)Cn2c(C(F)(F)F)nc3ccccc32)CC1,5.72% (inactive)
14,CCNC(=S)NNC(=O)C1CCN(Cc2ccccc2)CC1,8.74% (inactive)
15,N#CC1(NC(=O)COc2ccc3oc4ccccc4c3c2)CCCCC1,17.8% (inactive)
16,Cc1cccc(CN2CCC(n3nccc3NC(=O)c3ccccc3C)CC2)n1,-1.23% (inactive)
17,COc1ccc2c3c1O[C@H]1C[C@@H](O)C=C[C@@]31CCN(C)C2,13.3% (inactive)
18,Cc1cc(C)n(CC(O)CN(c2ccccc2)S(=O)(=O)c2ccc3ccccc3c2)n1 (stereo not given),50.2% (active)
19,Cc1cnc(NC(=O)c2ccccn2)s1,11.4% (inactive)
20,O=C(COC(=O)c1ccccc1O)NCc1ccco1,-3.83% (inactive)

row,SMILES,inhibition
1,Cc1c(CN2CCC(CO)(CCOc3ccccc3)CC2)[nH]c2ccc(Cl)cc12,54.3% (active)
2,CC1=C(C(N)=O)C(c2ccc(F)cc2)n2nc(CCCO)nc2N1 (stereo not given),-3.48% (inactive)
3,Cc1cc(C(=O)OC(C)C(=O)Nc2cccc(S(=O)(=O)N3CCOCC3)c2)c(C)o1 (stereo not given),5.58% (inactive)
4,CCOC(=O)Nc1ccc(NC(=O)OCC)cc1,10.4% (inactive)
5,COc1ccc(N=C2SC(C(=O)Nc3ccc(F)cc3)CC(=O)N2C)cc1 (stereo not given),5.98% (inactive)
6,CCOP(=O)(OCC)C(Nc1ccc([N+](=O)[O-])cc1)c1ccc(Cl)cc1 (stereo not given),-0.81% (inactive)
7,O=C(CN1C(=O)NC2(CCCCC2)C1=O)NCCc1c[nH]c2ccccc12,4.17% (inactive)
8,O=C(c1ccco1)N(Cc1nc2ccccc2c(=O)[nH]1)C1CCCC1,-4.47% (inactive)
9,O=C(COc1ccccc1F)NNC(=O)c1ccc(N2CCCCC2)c([N+](=O)[O-])c1,19.2% (inactive)
10,O=C(Nc1ccc(Br)cc1)C1CCC(=O)N1Cc1ccccc1Cl (stereo not given),28.5% (inactive)
11,Cc1cccc(N(CC(O)CN(C)C)S(=O)(=O)c2ccccc2)c1 (stereo not given),2.19% (inactive)
12,COc1cccc(C2=CC(=O)C[C@H](c3ccc(F)cc3)C2)c1OC,0% (inactive)
13,CCOCCCN(C(=O)Cn1nnc(-c2ccc(OC)c(OC)c2)n1)C(CC)C(=O)NC1CCCC1 (stereo not given),4.18% (inactive)
14,Nc1nnnn1/N=C/c1cccc(Br)c1,0.88% (inactive)
15,COc1ccc(C(=O)Oc2ccc(-c3nnco3)cc2)cc1S(=O)(=O)N1CCOCC1,-1.94% (inactive)
16,CC/C(O)=C1\C(=O)CC(C)(C)CC1=NCCc1nc2ccccc2[nH]1,55.8% (active)
17,Cc1cccc(OCCCC(=O)Nc2ccc(S(=O)(=O)N3CCCC3)cc2)c1,6.35% (inactive)
18,CSc1nc(-c2ccco2)nn1C(=O)CCc1ccccc1,54% (active)
19,Cn1c(=O)c2c(nc(N/N=C/c3cccs3)n2Cc2ccc(Br)cc2)n(C)c1=O,7.63% (inactive)
20,CC1=C(C/C=C(\C)CCCC(C)CCCC(C)CCCC(C)C)C(=O)c2ccccc2C1=O (stereo not given),-3.08% (inactive)
